Outcome and Potency data for 9 compounds are collected here from PubChem BioAssay (Tox21).

Records with an inconclusive call do not appear. More than one record can exist for a structure, and the calls need not agree. The source made the active and inactive calls. Unless noted, calls come from the whole dose curve; as a rule, active = well fitted curve in the direction sought with a large enough effect in the repeat runs; inconclusive = weak or mixed curves; inactive = no such curve, though single readings can be large; an effect the other way counts as inactive or inconclusive.

Assay [1] in a line: qHTS assay to identify small molecule agonists of the sonic hedgehog signaling (Shh) pathway (AID 1259368; calls by dose curve;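 note: NIH/3T3-derived 3T3Gli1-Luc cells carrying a stable Gli1-driven firefly luciferase reporter; series mostly up to about 92 µM; nearly all actives have a fitted effect of over 15% in size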). A digest of the protocol:
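NIH/3T3-derived 3T3Gli1-Luc cells with stably integrated Gli1-driven firefly luciferase, 2,000 cells/well, compounds added after 4 hr. Incubated 24 hr at 37C, 5% CO2; luminescence read after 30 min with luciferase reagent at room temperature.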
A general note: Quantitative high-throughput screening tests each substance at several concentrations.

A short description of assay [2]: qHTS assay to identify small molecule antagonists of the sonic hedgehog signaling (Shh) pathway (AID 1259369; calls by dose curve; note: nearly all actives have a fitted effect of over 45% in size). An outline of the steps:
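NIH/3T3-derived Gli1-Luc reporter cells plated 4 h, dosed with compound, then stimulated with conditioned medium for 24 h at 37 C. Firefly luciferase luminescence read after 30 min with detection reagent at room temperature.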

The target of assay [3] is Estrogen receptor beta (Homo sapiens) (UniProt Q92731). In words: qHTS assay to identify small molecule agonists of the estrogen receptor beta (ER-beta) signaling pathway (AID 1259377; active = well fitted activation curve with a large enough effect in the signal ratio in the repeat runs, not every such curve was filed as active; the % refers to the signal ratio). An outline of the steps:
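In HEK293T cells bearing a UAS-beta-lactamase reporter under ER-beta control, DMSO-delivered compounds were incubated for 16 hr at 37C. Activity was detected as fluorescence 2 hours after LiveBLAzer B/G FRET substrate addition.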

Assay [4] in a line: qHTS assay to identify small molecule agonists of the androgen receptor (AR) signaling pathway in the presence of an antagonist - cell viability counter screen (AID 1259379).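 Note: MDA-kb2 human breast cancer cells carrying an MMTV luciferase reporter; series mostly up to about 92 µM; nearly all actives have a fitted effect of over 25% in size.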 A digest of the protocol:
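MDA-kb2 cells (MMTV-luciferase, AR/GR), 3,000/well, 5 h attachment, then 3.0 µM nilutamide (final) and compounds at 15 concentrations. Viability by CellTiter-Fluor fluorescence after 16 h at 37 °C, 0% CO2, in the reporter wells.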

The nature of assay [5]: qHTS assay to identify small molecule agonists of the estrogen receptor beta (ER-beta) signaling pathway - cell viability counter screen (AID 1259380). Note: nearly all actives have a fitted effect of over 30% in size. Note: potency is the fitted concentration of half-maximal effect. A digest of the protocol:
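ER-beta-UAS-bla HEK293T cells in medium with 2% charcoal-stripped FBS, pre-incubated 6 hr, then treated 16 hr at 37C. Cytotoxicity read in the same wells by CellTiter-Glo luminescence after 30 min at room temperature.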

A short description of assay [6]: qHTS assay to identify small molecule antagonists of the estrogen receptor beta (ER-beta) signaling pathway - cell viability counter screen (AID 1259382).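 Note: HEK293T cells carrying ER-beta-UAS-bla reporter stimulated with estradiol; series mostly up to about 92 µM; nearly all actives have a fitted effect of over 55% in size.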 An outline of the steps:
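ER-beta-UAS-bla HEK293T cells in 2% charcoal-stripped FBS medium, treated with compound plus 1 nM 17-beta-estradiol for 16 h at 37C. Viability read by CellTiter-Glo luminescence after 30 min at room temperature in the same wells.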

Assay [7] can be described thus: qHTS assay to identify small molecule agonists or antagonists of the thyroid stimulating hormone receptor (TSHR) signaling pathway - wild type cell line counter screen (AID 1259384; calls by dose curve). An outline of the steps:
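Counter screen in untransfected Hek293: compounds (15-point titration, triplicate) plus phosphodiesterase inhibitor Ro20-1724 added after 18 h plating; 30 min RT. Intracellular cAMP via competitive d2/cryptate immunoassay, 1 h incubation.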

Assay [8] addresses Thyrotropin receptor (Homo sapiens) (UniProt P16473). The assay can be described thus: qHTS assay to identify small molecule antagonists of the thyroid stimulating hormone receptor (TSHR) signaling pathway (AID 1259385; calls by dose curve; note: nearly all actives have a fitted effect of over 20% in size). A digest of the protocol:
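Antagonist mode: compound-treated TSHR-expressing HEK293 cells were stimulated with 1.5 ng/mL TSH (final) in presence of Ro20-1724 for 30 min at RT. HTRF cAMP detection after 1 h; each compound tested at 15 concentrations, triplicate.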

Assay [9] can be described thus: qHTS assay to identify small molecule agonists of the estrogen receptor alpha (ER-alpha) signaling pathway in the presence of an antagonist - cell viability counter screen (AID 1259386).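 Note: series mostly up to about 92 µM; cells exposed to compounds for 22 h at 37 °C before the viability read; nearly all actives have a fitted effect of over 30% in size.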 An outline of the steps: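 Cell viability in VM7Luc4E2 cells (endogenous full-length ER-alpha) measured by CellTiter-Fluor fluorescence in the same wells as the luciferase screen. Cells pre-cultured 5 days in charcoal-stripped serum, then treated 22 h with compounds at 15 concentrations plus 10.0nM ICI-182,780.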

For assay [10], the target named is Progesterone receptor (Homo sapiens) (UniProt P06401). The assay can be described thus: qHTS assay to identify small molecule agonists of the progesterone receptor (PR) signaling pathway (AID 1346784; calls by dose curve; note: nearly all actives have a fitted effect of over 30% in size). An outline of the steps:
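Using charcoal-stripped serum (2%) to limit endogenous steroids, PR-UAS-bla HEK 293T cells received compounds for 16 hr at 37C after 6 hr plating; beta-lactamase FRET fluorescence was recorded following 2 hr substrate loading at room temperature.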

For assay [11] the target is unchanged. In words: qHTS assay to identify small molecule antagonists of the progesterone receptor (PR) signaling pathway (AID 1346795; active = well fitted inhibition curve with a large enough effect in the signal ratio in the repeat runs, not every such curve was filed as active; the % refers to the signal ratio). A digest of the protocol: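 Inhibition of R5020-induced (1 nM final) beta-lactamase reporter signal in PR-UAS-bla HEK293T cells was scored by FRET fluorescence after overnight (16 hr) compound treatment.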
Assay [12] in a line: qHTS assay to identify small molecule antagonists of the progesterone receptor (PR) signaling pathway - cell viability counter screen (AID 1346798). Note: series mostly up to about 92 µM; nearly all actives have a fitted effect of over 50% in size. An outline of the steps: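 ATP content as viability readout: CellTiter-Glo luminescence, 30 min room temperature, in PR-UAS-bla HEK293T cells after 16 hr compound/R5020 treatment at 37C and 5% CO2.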
Assay [13] can be described thus: qHTS assay to identify small molecule agonists of the progesterone receptor (PR) signaling pathway - cell viability counter screen (AID 1346799; calls by dose curve; note: nearly all actives have a fitted effect of over 45% in size). A digest of the protocol: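 Cytotoxicity in PR-bla HEK293T cells: 16 h compound, 37C; CellTiter-Glo added post-FRET read; luminescence after 30 min RT.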
Assay [14] is described as follows: qHTS assay to identify small molecule antagonists of the TGF-beta/Smad signaling pathway - cell viability counter screen (AID 1346824). Note: nearly all actives have a fitted effect of over 50% in size. An outline of the steps: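 Cytotoxicity counter-screen run in the same wells as the beta-lactamase Smad reporter read: CellTiter-Glo luminescence after 30 min at room temperature. HEK 293T SBE-bla cells had 5 hr compound exposure at 37 C with TGF-beta1 (0.25 ng/mL stock).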

Assay [15] is described as follows: qHTS assay to identify small molecule agonists of the TGF-beta/Smad signaling pathway - cell viability counter screen (AID 1346829). Note: top concentration of the series differs between compounds; nearly all actives have a fitted effect of over 45% in size. A digest of the protocol: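 Cytotoxicity counter screen: CellTiter-Glo luminescence (30 min, room temperature) measured in the SBE-bla HEK 293T reporter wells after 5 hr compound treatment at 37 C and the 2 hr substrate step.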
The target in assay [16] is Thyrotropin-releasing hormone receptor (Homo sapiens) (UniProt P34981). In words: qHTS assay to identify small molecule antagonists of the thyrotropin-releasing hormone receptor (TRHR) signaling pathway (AID 1346877; active = well fitted inhibition curve with a large enough effect in the repeat runs, not every such curve was filed as active; note: series mostly up to about 51 µM). A digest of the protocol: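 TRHR-expressing HEK293 cells loaded with calcium dye for 2 h at 37 C; compounds pre-incubated 5 min at room temperature before TRH challenge at 1 nM final. Intracellular calcium fluorescence read kinetically for 3 min; 15 concentrations in triplicate.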

Assay [17] is described as follows: qHTS assay to identify small molecule agonists of the TGF-beta/Smad signaling pathway (AID 1346859; active = well fitted activation curve with a large enough effect in the signal ratio in the repeat runs, not every such curve was filed as active; the % refers to the signal ratio; note: series mostly up to about 77 µM). A digest of the protocol:
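Stable Smad binding element-beta-lactamase HEK 293T cells; 5 hr compound exposure at 37 C under 5% CO2; 2 hr room-temperature substrate step; fluorescence excited at 405 nm, collected at 460 nm and 530 nm.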

Sequence of Thyrotropin receptor (Homo sapiens) (P16473 whole entry, looked up): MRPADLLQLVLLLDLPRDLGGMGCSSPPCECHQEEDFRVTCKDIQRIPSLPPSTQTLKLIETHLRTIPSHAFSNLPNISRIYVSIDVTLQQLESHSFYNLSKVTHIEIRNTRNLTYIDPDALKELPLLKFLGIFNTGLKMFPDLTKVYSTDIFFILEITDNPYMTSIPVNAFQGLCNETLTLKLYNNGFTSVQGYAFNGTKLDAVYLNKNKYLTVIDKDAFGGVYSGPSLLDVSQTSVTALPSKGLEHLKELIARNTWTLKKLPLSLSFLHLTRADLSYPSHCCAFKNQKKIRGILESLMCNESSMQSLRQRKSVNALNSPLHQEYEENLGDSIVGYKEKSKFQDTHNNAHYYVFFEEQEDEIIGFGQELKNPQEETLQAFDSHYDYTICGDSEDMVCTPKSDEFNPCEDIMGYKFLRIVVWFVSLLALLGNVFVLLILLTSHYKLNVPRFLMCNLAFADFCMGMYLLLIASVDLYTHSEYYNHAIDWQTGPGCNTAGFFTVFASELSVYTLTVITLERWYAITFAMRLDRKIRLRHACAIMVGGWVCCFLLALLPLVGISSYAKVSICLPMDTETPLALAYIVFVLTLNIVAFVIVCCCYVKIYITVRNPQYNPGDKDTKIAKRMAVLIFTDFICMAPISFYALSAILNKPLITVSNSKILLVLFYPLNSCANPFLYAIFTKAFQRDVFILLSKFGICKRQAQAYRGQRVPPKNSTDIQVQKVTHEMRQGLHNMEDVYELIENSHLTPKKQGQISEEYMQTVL
Sequence of Progesterone receptor (Homo sapiens) (P06401 whole entry, looked up): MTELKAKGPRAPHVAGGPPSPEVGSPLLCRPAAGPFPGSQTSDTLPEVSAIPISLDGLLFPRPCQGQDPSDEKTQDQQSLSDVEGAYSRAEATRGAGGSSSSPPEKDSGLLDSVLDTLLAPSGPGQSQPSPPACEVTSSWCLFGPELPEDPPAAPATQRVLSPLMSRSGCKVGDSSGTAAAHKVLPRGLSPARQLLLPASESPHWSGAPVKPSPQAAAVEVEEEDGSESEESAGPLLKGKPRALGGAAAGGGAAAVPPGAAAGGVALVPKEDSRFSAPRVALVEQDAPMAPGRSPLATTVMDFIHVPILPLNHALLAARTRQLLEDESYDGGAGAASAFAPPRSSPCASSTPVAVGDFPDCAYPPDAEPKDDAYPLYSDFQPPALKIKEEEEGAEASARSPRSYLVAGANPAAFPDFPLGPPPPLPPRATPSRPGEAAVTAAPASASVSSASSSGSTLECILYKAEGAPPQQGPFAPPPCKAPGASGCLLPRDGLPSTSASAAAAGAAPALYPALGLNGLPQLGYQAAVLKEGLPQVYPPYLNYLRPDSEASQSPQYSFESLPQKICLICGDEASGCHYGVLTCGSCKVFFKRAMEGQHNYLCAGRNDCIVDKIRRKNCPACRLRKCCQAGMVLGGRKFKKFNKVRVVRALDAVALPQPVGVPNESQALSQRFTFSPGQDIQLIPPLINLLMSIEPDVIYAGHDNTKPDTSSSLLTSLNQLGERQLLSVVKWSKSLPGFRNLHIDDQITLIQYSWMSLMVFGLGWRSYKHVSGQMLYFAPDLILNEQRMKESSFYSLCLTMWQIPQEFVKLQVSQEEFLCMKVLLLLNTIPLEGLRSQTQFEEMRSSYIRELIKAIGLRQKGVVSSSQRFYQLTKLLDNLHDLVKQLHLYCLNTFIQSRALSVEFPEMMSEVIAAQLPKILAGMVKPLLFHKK
Sequence of Estrogen receptor beta (Homo sapiens) (Q92731 whole entry, looked up): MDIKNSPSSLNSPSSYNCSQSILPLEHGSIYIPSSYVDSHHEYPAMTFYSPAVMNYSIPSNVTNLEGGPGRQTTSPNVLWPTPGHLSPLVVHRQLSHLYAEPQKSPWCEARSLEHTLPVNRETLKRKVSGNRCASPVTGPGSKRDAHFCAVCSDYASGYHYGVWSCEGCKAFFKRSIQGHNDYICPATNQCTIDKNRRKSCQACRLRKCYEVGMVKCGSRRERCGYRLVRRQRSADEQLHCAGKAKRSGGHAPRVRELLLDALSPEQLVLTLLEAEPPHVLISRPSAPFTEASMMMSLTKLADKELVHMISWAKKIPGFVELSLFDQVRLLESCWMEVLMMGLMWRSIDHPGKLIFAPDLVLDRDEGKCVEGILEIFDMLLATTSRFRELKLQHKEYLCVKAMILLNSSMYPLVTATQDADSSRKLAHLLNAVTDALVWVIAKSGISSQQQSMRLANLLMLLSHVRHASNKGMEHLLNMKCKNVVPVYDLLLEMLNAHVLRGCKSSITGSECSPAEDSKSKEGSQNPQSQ
Sequence of Thyrotropin-releasing hormone receptor (Homo sapiens) (P34981 whole entry, looked up): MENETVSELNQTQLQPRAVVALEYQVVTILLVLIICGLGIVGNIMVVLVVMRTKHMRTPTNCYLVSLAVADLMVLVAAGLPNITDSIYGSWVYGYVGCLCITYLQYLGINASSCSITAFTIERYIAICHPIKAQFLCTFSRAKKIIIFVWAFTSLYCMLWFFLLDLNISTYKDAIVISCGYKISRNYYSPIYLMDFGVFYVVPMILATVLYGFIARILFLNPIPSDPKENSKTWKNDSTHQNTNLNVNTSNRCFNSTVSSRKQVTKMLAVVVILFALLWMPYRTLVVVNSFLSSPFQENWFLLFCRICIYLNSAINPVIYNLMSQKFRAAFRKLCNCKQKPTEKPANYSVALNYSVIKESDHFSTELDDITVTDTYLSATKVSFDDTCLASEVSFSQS

Turning to `Nc1cc(Cl)cc(Cl)c1`, the call in assay [1], in assay [6], in assay [7], in [8], in assay [13] and in assay [16] was inactive. The Potency entry in [2], in [3], in assay [4], in assay [5], in [9] and in assay [10] was “inactive” in each case. Moreover, the Potency result in assay [11], in [12], in [14] and in assay [15] was “inactive” each time.
For the compound `CSc1nnc(C(C)(C)C)c(=O)n1N`, the call in assay [1], in [6], in [7], in [8], in assay [13] and in assay [16] was inactive. Moreover, the Potency result in assay [2], in assay [3], in assay [4], in assay [5], in [9] and in assay [10] was “inactive” in each case. The Potency result in [11], in [12], in assay [14] and in [15] was “inactive” each time.
As to `ClCCOCCCl`, the outcome in assay [1], in assay [6], in assay [7], in assay [8], in assay [13] and in assay [17] was inactive. Also, the result in [16] was inactive. Also, the Potency result in assay [2], in [3], in [4], in assay [5], in [9] and in [10] was “inactive” in each case. The Potency entry in assay [11], in assay [12], in assay [14] and in [15] was “inactive” throughout.
Regarding `O=C(O)COc1ccccc1`, the result in assay [1], in [6], in assay [7], in assay [8], in assay [13] and in assay [16] was inactive. Also, the Potency result in assay [2], in assay [3], in [4], in [5], in assay [9] and in [10] was “inactive” each time. Besides, the Potency result in [11], in [12], in assay [14] and in assay [15] was “inactive” throughout.
With `Oc1c(Br)cc(Br)cc1Br`, the compound was classed as inactive in assay [1], in [6], in assay [7], in assay [8], in [17] and in [16]. The Potency result in [2], in assay [3], in [4], in assay [9], in assay [10] and in assay [12] was “inactive” throughout. The Potency entry in assay [14] and in assay [15] was “inactive” throughout. In addition, in [5], the Potency is 21.7 µM (active) and inactive.
On to `CNc1cnn(-c2cccc(C(F)(F)F)c2)c(=O)c1Cl`, for which the call in assay [1], in assay [6], in assay [13] and in assay [16] was inactive. For the same compound, the Potency entry in [2], in assay [3], in [4], in [5], in assay [9] and in assay [10] was “inactive” each time. Also, the Potency entry in assay [11], in assay [12], in assay [14] and in assay [15] was “inactive” in each case.
On to `NNc1ccccc1`, for which the outcome in [1], in assay [6], in assay [7], in assay [8], in [13] and in assay [17] was inactive. Further, the Potency result in assay [2], in [3], in assay [4], in assay [5], in assay [9] and in [10] was “inactive” each time. The Potency entry in assay [11], in assay [14] and in assay [15] was “inactive” throughout.
As to `Cc1cc(Cl)ccc1OC(C)C(=O)O` (centres undefined), the result in assay [1], in assay [6], in [13] and in assay [17] was inactive. For the same compound, the Potency result in assay [2], in assay [3], in [4], in assay [5], in assay [9] and in assay [10] was “inactive” in each case. Besides, the Potency entry in [11], in [12], in assay [14] and in assay [15] was “inactive” each time.
On to `CCOc1ccc(N)cc1`, for which the outcome in [1], in assay [6], in assay [7], in assay [8], in assay [13] and in [17] was inactive. For the same compound, in assay [16], the call was inactive. Also, the Potency entry in [2], in assay [3], in assay [4], in [5], in assay [9] and in [10] was “inactive” in each case. The Potency result in assay [11], in assay [14] and in assay [15] was “inactive” throughout.
